Measured values from the supplement of paper PMC3342239.
Structures can show the parent of a compound that is named as a salt.

test system: Saccharomyces cerevisiae; test: fraction of cells in G1 phase (DNA content, flow cytometry); higher = more cells with unreplicated DNA (G1 delay); conditions: temperature: 30 C; YPD; JTY2953 pdr5 snq2 (sensitized); drug added to: cultures diluted from stationary phase; 6-7 h
How it was run: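 S. cerevisiae grown in YPD at 30°C was exposed to library drugs. In one setup, overnight sensitized JTY2953 cultures were diluted 1∶200, given a final 20 µg/ml and fixed after 6–7 h, while other runs dosed dividing JTY2953 with fixation 6 h later or BY4741 with fixation 4.33 h later. Cells were ethanol-fixed, stained with SYTOX Green and analysed by flow cytometry at 10,000 events. The G1 fraction is the area of the Dean-Jett-Fox G1 peak divided by the summed G1 and G2/M areas.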

First: COc1ccc(CC2c3cc(OC)c(OC)cc3CC[N+]2(C)CCC(=O)OCCCCCOC(=O)CC[N+]2(C)CCc3cc(OC)c(OC)cc3C2Cc2ccc(OC)c(OC)c2)cc1OC (configuration not stated) [Atracurium besylate] (21.5246 µM)
Second: COc1cc2c(cc1OC)-c1c/c(=N\c3c(C)cc(C)cc3C)n(C)c(=O)n1CC2 [Trequinsin HCl] (45.2489 µM)
The “fraction of cells in G1 phase” value of the first is higher: 0.474 for the first, 0.425 for the second.

Going from `C[C@@H](O)[C@H]1C(=O)N2C(C(=O)O)=C(S[C@@H]3CN[C@H](C(=O)N(C)C)C3)[C@H](C)[C@H]12` [Meropenem] (52.1553 µM) to `C[C@H](CCC(=O)NCCS(=O)(=O)O)[C@H]1CC[C@H]2[C@@H]3[C@H](O)C[C@@H]4C[C@H](O)CC[C@]4(C)[C@H]3C[C@H](O)[C@]12C` [Taurocholic acid, sodium salt hydrate] (38.7811 µM), the “fraction of cells in G1 phase” value falls from 0.495 to 0.491.

Going from `COc1cc2nc(N(C)CCCNC(=O)C3CCCO3)nc(N)c2cc1OC` (configuration not stated) [Alfuzosin] (51.3611 µM) to `COc1cc(CNC(=O)CCCC/C=C/C(C)C)ccc1O` [Capsaicin] (65.4834 µM), the “fraction of cells in G1 phase” value rises from 0.523 to 0.556.

First: C/N=C(/NC#N)NCCSCc1csc(NC(=N)N)n1 [Tiotidine] (64.0163 µM)
Second: COC(=O)Nc1nc2cc(Sc3ccccc3)ccc2[nH]1 [Fenbendazole] (66.8106 µM)
The “fraction of cells in G1 phase” value of the first is higher: 0.478 for the first, 0.421 for the second.

Compared with `COc1ccccc1Oc1c(NS(=O)(=O)c2ccc(C(C)(C)C)cc2)nc(-c2ncccn2)nc1OCCO` [Bosentan] (36.2564 µM), `COc1ccccc1N1CCN(CC(O)COc2cccc3ccccc23)CC1` (configuration not stated) [Naftopidil 2HCl] (50.9551 µM) is higher in “fraction of cells in G1 phase” value: 0.497 for the first, 0.564 for the second.

Compared with `NC[C@H]1O[C@H](O[C@H]2[C@H](O)[C@@H](O[C@H]3O[C@H](CO)[C@@H](O)[C@H](N)[C@H]3O)[C@H](N)C[C@@H]2N)[C@H](N)C[C@@H]1O` [Tobramycin (free base)] (42.7786 µM), `CO[C@H]1/C=C/O[C@@]2(C)Oc3c(C)c(O)c4c(O)c(cc(O)c4c3C2=O)NC(=O)/C(C)=C\C=C\[C@H](C)[C@H](O)[C@@H](C)[C@@H](O)[C@@H](C)[C@H](OC(C)=O)[C@@H]1C` [Rifamycin sv] (28.7035 µM) is higher in “fraction of cells in G1 phase” value: 0.469 for the first, 0.477 for the second.

Compared with `CC(C)(C)NCC(O)c1ccc(O)c(CO)c1` (configuration not stated) [Salbutamol sulfate] (83.5711 µM), `COc1ccccc1O` [Guaiacol] (161.108 µM) is lower in “fraction of cells in G1 phase” value: 0.535 for the first, 0.531 for the second.

Going from `CC(Oc1c(Cl)cccc1Cl)C1=NCCN1` (configuration not stated) [Lofexidine] (77.1792 µM) to `COc1cc(NC(C)CCCN)c2ncccc2c1` (configuration not stated) [Primaquine phosphate] (77.1146 µM), the “fraction of cells in G1 phase” value falls from 0.483 to 0.461.

Going from `Cc1ccc(C(=O)c2cc(O)c(O)c([N+](=O)[O-])c2)cc1` [Tolcapone] (73.1937 µM) to `CC(C(=O)O)c1cccc(C(=O)c2ccccc2)c1` (configuration not stated) [Ketoprofen+D153] (78.6509 µM), the “fraction of cells in G1 phase” value falls from 0.522 to 0.495.

Compared with `CC(=O)[C@H]1CC[C@H]2[C@@H]3CC=C4C[C@@H](O)CC[C@]4(C)[C@H]3CC[C@]12C` [Pregnenolone] (63.1936 µM), `CC(=O)O[C@H]1C[C@@H]2CC[C@@H]3[C@H](CC[C@@]4(C)[C@H]3C[C@H]([N+]3(C)CCCCC3)[C@@H]4OC(C)=O)[C@@]2(C)C[C@@H]1N1CCCCC1` [Vecuronium Br] (35.8523 µM) is lower in “fraction of cells in G1 phase” value: 0.586 for the first, 0.478 for the second.

Compared with `CCOC(=O)[C@H](CCc1ccccc1)N[C@@H](C)C(=O)N1Cc2ccccc2C[C@H]1C(=O)O` [Quinapril HCl] (45.6071 µM), `CN1[C@@H](CC(=O)c2ccccc2)CCC[C@H]1C[C@H](O)c1ccccc1` [Lobeline] (59.2652 µM) is higher in “fraction of cells in G1 phase” value: 0.482 for the first, 0.525 for the second.

First: CN1CCN2c3ccccc3Cc3ccccc3C2C1 (configuration not stated) [Mianserin hcl] (75.6505 µM)
Second: CN1C2CCCC1CC(NC(=O)c1nn(C)c3ccccc13)C2 (configuration not stated) [Granisetron] (64.0168 µM)
The “fraction of cells in G1 phase” value of the first is lower: 0.471 for the first, 0.486 for the second.

Going from `C[C@@H]1CCC[C@H](C)N1NC(=O)c1ccc(Cl)c(S(N)(=O)=O)c1` [Clopamide] (57.8284 µM) to `CCOC(=O)[N-]c1c[n+](N2CCOCC2)no1` [Molsidomine] (82.564 µM), the “fraction of cells in G1 phase” value rises from 0.525 to 0.543.

With `O=P(O)(O)C(O)(Cc1cccnc1)P(=O)(O)O` [Risedronic acid] (70.6425 µM) the “fraction of cells in G1 phase” value was 0.463.
